# Laboratory results taken from the supplement of paper PMC8728848.
# The sample as a whole holds a higher share of the strongest signals than the screen did.
# B1: PX9961U-pdi-543-24-543 (Parabacteroides distasonis) (protein)
# chain: EEPVGEFLPGQVESEENIEGIVTGAYAVLDGYYASDAINSGCSNWQFGDVVSDDAYKGGGGTGDQNQIHLMEIFNANPTGIDFEARWAALYEGIKRCNQAIRLLNGSEVKNKEQRLAEMRFLRGHYYFNLKIIYNQIPWIDETLVDPNEYNKKSNIEFSSDQLWEKILEEFSAAYKVLPESQADYGRPTKMAARAYMAKVYLYQSKWKECLEACDEVIQSGKYELFPDFRNVFLPENDNCSEIIFAIQLSINDGSPNNENGSYGDRLLPPGGPYPVYGFLRPTQNLVNAYKTDVKGLPYNDGKDVSENDYVDVRLDHTLARPNIPFMDVQLYDWTPREASVYGPYSPKKRLVSLNSTYYSPIWPYVNALNFYVIRYADLLLWRAEAAIETGDLETGRKYINMIRERAKNTQHVKTMDQSQDAANYKVGVYDEPFKSKNEAVQALRMERRLEMAHEGIRFFDLVRWGVADEVINAYIAKEKVFRSHLQNAHFVKGKHEYFPIPQSMIDICGTEVMKQNPGY
# Key:
# Test in all cases: glycan array binding signal (z-score within array); higher = stronger binding
# Conditions in all cases: glycan notation: IUPAC condensed, linker removed
# [1] = molecular target: Fuc(a1-2)Gal(b1-3)GalNAc(b1-4)[Neu5Ac(a2-3)]Gal(b1-4)Glc
# Outline: (§1)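 Negative Z-scores can be read as non-binding. The Z-score is calculated within each array and then averaged across arrays of one protein sequence at different concentrations or buffers and across linkers. Arrays, 3228 in all, were curated from the Consortium for Functional Glycomics database and kept only where the protein sequence was available.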
# [2] = molecular target: Fuc(a1-2)Gal(b1-3)GlcNAc
# Outline: as §1
# [3] = molecular target: Fuc(a1-2)Gal(b1-3)GlcNAc(b1-2)Man(a1-3)[Fuc(a1-2)Gal(b1-3)GlcNAc(b1-2)Man(a1-6)]Man(b1-4)GlcNAc(b1-4)GlcNAc
# Outline: as §1
# [4] = molecular target: Fuc(a1-2)Gal(b1-4)GlcNAc(b1-3)Gal(b1-4)GlcNAc
# Outline: as §1
# [5] = molecular target: Fuc(a1-2)Gal(b1-4)GlcNAc(b1-3)Gal(b1-4)GlcNAc(b1-2)Man(a1-3)[Fuc(a1-2)Gal(b1-4)GlcNAc(b1-3)Gal(b1-4)GlcNAc(b1-2)Man(a1-6)]Man(b1-4)GlcNAc(b1-4)GlcNAc
# Outline: as §1
# [6] = molecular target: Fuc(a1-2)Gal(b1-4)[Fuc(a1-3)]GlcNAc(b1-3)GalNAc
# Outline: as §1
# [7] = molecular target: Fuc(a1-2)Gal6S(b1-4)Glc6S
# Outline: as §1
# [8] = molecular target: Fuc(a1-2)[Gal(a1-3)]Gal(b1-4)GlcNAc(b1-2)Man(a1-3)[Fuc(a1-2)[Gal(a1-3)]Gal(b1-4)GlcNAc(b1-2)Man(a1-6)]Man(b1-4)GlcNAc(b1-4)GlcNAc
# Outline: as §1
# [9] = molecular target: Fuc(a1-2)[Gal(a1-4)]Gal(b1-4)GlcNAc
# Outline: as §1
# [10] = molecular target: Gal(a1-3)Gal(b1-3)[Fuc(a1-4)]GlcNAc(b1-2)Man(a1-3)[Gal(a1-3)Gal(b1-3)[Fuc(a1-4)]GlcNAc(b1-2)Man(a1-6)]Man(b1-4)GlcNAc(b1-4)GlcNAc
# Outline: as §1
# [11] = molecular target: Gal(a1-3)Gal(b1-4)Glc
# Outline: as §1
# [12] = molecular target: Gal(a1-3)Gal(b1-4)[Fuc(a1-3)]GlcNAc
# Outline: as §1
# [13] = molecular target: Gal(a1-3)GalNAc
# Outline: as §1
# [14] = molecular target: Gal(a1-4)Gal(b1-3)GlcNAc(b1-2)Man(a1-3)[Gal(a1-4)Gal(b1-3)GlcNAc(b1-2)Man(a1-6)]Man(b1-4)GlcNAc(b1-4)GlcNAc
# Outline: as §1
# [15] = molecular target: Gal(a1-4)Gal(b1-4)GlcNAc(b1-2)Man(a1-3)[Gal(a1-4)Gal(b1-4)GlcNAc(b1-2)Man(a1-6)]Man(b1-4)GlcNAc(b1-4)GlcNAc
# Outline: as §1
# [16] = molecular target: Gal(a1-4)Gal(b1-4)GlcNAc(b1-3)Gal(b1-4)Glc
# Outline: as §1
# [17] = molecular target: Gal(b1-3)GlcNAc
# Outline: as §1
# [18] = molecular target: Gal(b1-3)GlcNAc(b1-3)Gal(b1-4)GlcNAc(b1-3)Gal(b1-4)GlcNAc(b1-2)[Gal(b1-3)GlcNAc(b1-3)Gal(b1-4)GlcNAc(b1-3)Gal(b1-4)GlcNAc(b1-6)]Man(a1-6)[Gal(b1-3)GlcNAc(b1-3)Gal(b1-4)GlcNAc(b1-3)Gal(b1-4)GlcNAc(b1-2)Man(a1-3)]Man(b1-4)GlcNAc(b1-4)[Fuc(a1-6)]GlcNAc
# Outline: as §1
# [19] = molecular target: Gal(b1-3)GlcNAc(b1-3)GalNAc
# Outline: as §1
# [20] = molecular target: Gal(b1-3)[Fuc(a1-4)]GlcNAc(b1-6)GalNAc
# Outline: as §1
# [21] = molecular target: Gal(b1-4)GlcNAc(b1-3)Gal(b1-4)GlcNAc(b1-3)Gal(b1-4)GlcNAc(b1-2)[Gal(b1-4)GlcNAc(b1-3)Gal(b1-4)GlcNAc(b1-3)Gal(b1-4)GlcNAc(b1-6)]Man(a1-6)[Gal(b1-4)GlcNAc(b1-3)Gal(b1-4)GlcNAc(b1-3)Gal(b1-4)GlcNAc(b1-2)Man(a1-3)]Man(b1-4)GlcNAc(b1-4)[Fuc(a1-6)]GlcNAc
# Outline: as §1
# [22] = molecular target: Gal(b1-4)GlcNAc(b1-3)Gal(b1-4)GlcNAc(b1-3)Gal(b1-4)GlcNAc(b1-3)Gal(b1-4)GlcNAc(b1-2)[Gal(b1-4)GlcNAc(b1-3)Gal(b1-4)GlcNAc(b1-3)Gal(b1-4)GlcNAc(b1-3)Gal(b1-4)GlcNAc(b1-6)]Man(a1-6)[Gal(b1-4)GlcNAc(b1-3)Gal(b1-4)GlcNAc(b1-3)Gal(b1-4)GlcNAc(b1-3)Gal(b1-4)GlcNAc(b1-2)Man(a1-3)]Man(b1-4)GlcNAc(b1-4)[Fuc(a1-6)]GlcNAc
# Outline: as §1
# [23] = molecular target: Gal(b1-4)GlcNAc(b1-3)Gal(b1-4)GlcNAc(b1-3)Gal(b1-4)GlcNAc(b1-3)Gal(b1-4)GlcNAc(b1-3)Gal(b1-4)GlcNAc(b1-2)Man(a1-3)[Gal(b1-4)GlcNAc(b1-3)Gal(b1-4)GlcNAc(b1-3)Gal(b1-4)GlcNAc(b1-3)Gal(b1-4)GlcNAc(b1-3)Gal(b1-4)GlcNAc(b1-2)Man(a1-6)]Man(b1-4)GlcNAc(b1-4)[Fuc(a1-6)]GlcNAc
# Outline: as §1
# [24] = molecular target: Gal(b1-4)GlcNAc(b1-6)GalNAc
# Outline: as §1
# [25] = molecular target: Gal3S(b1-4)[Fuc(a1-3)]GlcNAc
# Outline: as §1
# [26] = molecular target: Gal3S(b1-4)[Fuc(a1-3)]GlcNAc6S
# Outline: as §1
# [27] = molecular target: GalNAc(b1-4)GlcNAc(b1-2)Man(a1-3)[GalNAc(b1-4)GlcNAc(b1-2)Man(a1-6)]Man(b1-4)GlcNAc(b1-4)GlcNAc
# Outline: as §1
# [28] = molecular target: GalNAc(b1-4)GlcNAc(b1-3)GalNAc(b1-4)GlcNAc
# Outline: as §1
# [29] = molecular target: GlcNAc(a1-4)Gal(b1-4)GlcNAc
# Outline: as §1
# [30] = molecular target: GlcNAc(b1-2)[GlcNAc(b1-4)]Man(a1-3)[GlcNAc(b1-2)Man(a1-6)]Man(b1-4)GlcNAc(b1-4)GlcNAc
# Outline: as §1
# [31] = molecular target: GlcNAc(b1-2)[GlcNAc(b1-4)]Man(a1-3)[GlcNAc(b1-4)][GlcNAc(b1-2)[GlcNAc(b1-6)]Man(a1-6)]Man(b1-4)GlcNAc(b1-4)GlcNAc
# Outline: as §1
# [32] = molecular target: GlcNAc(b1-3)Gal
# Outline: as §1
# [33] = molecular target: GlcNAc(b1-3)Gal(b1-4)GlcNAc
# Outline: as §1
# [34] = molecular target: GlcNAc(b1-3)Gal(b1-4)GlcNAc(b1-3)Gal(b1-4)GlcNAc(b1-3)Gal(b1-4)GlcNAc(b1-2)[GlcNAc(b1-3)Gal(b1-4)GlcNAc(b1-3)Gal(b1-4)GlcNAc(b1-3)Gal(b1-4)GlcNAc(b1-6)]Man(a1-6)[GlcNAc(b1-3)Gal(b1-4)GlcNAc(b1-3)Gal(b1-4)GlcNAc(b1-3)Gal(b1-4)GlcNAc(b1-2)Man(a1-3)]Man(b1-4)GlcNAc(b1-4)[Fuc(a1-6)]GlcNAc
# Outline: as §1
# [35] = molecular target: GlcNAc(b1-3)Gal(b1-4)GlcNAc(b1-3)Gal(b1-4)GlcNAc(b1-3)GalNAc
# Outline: as §1
# [36] = molecular target: Man(a1-2)Man(a1-3)Man
# Outline: as §1
# [37] = molecular target: Man(a1-2)Man(a1-3)[Man(a1-2)Man(a1-6)]Man(a1-6)[Man(a1-2)Man(a1-2)Man(a1-3)]Man(b1-4)GlcNAc(b1-4)GlcNAc
# Outline: as §1
# [38] = molecular target: Man(a1-3)[Man(a1-6)]Man(a1-6)[Man(a1-2)Man(a1-3)]Man(b1-4)GlcNAc(b1-4)GlcNAc
# Outline: as §1
# [39] = molecular target: Neu5Ac(a2-3)Gal(b1-3)GlcNAc
# Outline: as §1
# [40] = molecular target: Neu5Ac(a2-3)Gal(b1-4)Glc
# Outline: as §1
# [41] = molecular target: Neu5Ac(a2-3)Gal(b1-4)GlcNAc(b1-3)Gal(b1-4)GlcNAc(b1-3)GalNAc
# Outline: as §1
# [42] = molecular target: Neu5Ac(a2-3)Gal(b1-4)[Fuc(a1-3)]GlcNAc(b1-3)GalNAc
# Outline: as §1
# [43] = molecular target: Neu5Ac(a2-3)Gal(b1-4)[Fuc(a1-3)]GlcNAc(b1-6)[Neu5Ac(a2-3)Gal(b1-3)]GalNAc
# Outline: as §1
# [44] = molecular target: Neu5Ac(a2-6)Gal
# Outline: as §1
# [45] = molecular target: Neu5Ac(a2-6)Gal(b1-4)GlcNAc(b1-2)Man(a1-3)[Neu5Ac(a2-6)Gal(b1-4)GlcNAc(b1-2)Man(a1-6)]Man(b1-4)GlcNAc(b1-4)GlcNAc
# Outline: as §1
# [46] = molecular target: Neu5Ac(a2-6)Gal(b1-4)GlcNAc(b1-3)Gal(b1-4)GlcNAc
# Outline: as §1
# [47] = molecular target: Neu5Ac(a2-6)Gal(b1-4)GlcNAc(b1-3)Gal(b1-4)GlcNAc(b1-3)Gal(b1-4)GlcNAc(b1-2)Man(a1-3)[Neu5Ac(a2-6)Gal(b1-4)GlcNAc(b1-3)Gal(b1-4)GlcNAc(b1-3)Gal(b1-4)GlcNAc(b1-2)Man(a1-6)]GalNAc
# Outline: as §1
binder,measurement,setting,value
B1,glycan array binding signal (z-score),[1],-0.337
same,glycan array binding signal (z-score),[2],-0.324
same,glycan array binding signal (z-score),[3],7.29
same,glycan array binding signal (z-score),[4],-0.463
same,glycan array binding signal (z-score),[5],-0.241
same,glycan array binding signal (z-score),[6],3.47
same,glycan array binding signal (z-score),[7],-0.226
same,glycan array binding signal (z-score),[8],8.53
same,glycan array binding signal (z-score),[9],-0.379
same,glycan array binding signal (z-score),[10],4.38
same,glycan array binding signal (z-score),[11],-0.175
same,glycan array binding signal (z-score),[12],0.287
same,glycan array binding signal (z-score),[13],-0.348
same,glycan array binding signal (z-score),[14],-0.428
same,glycan array binding signal (z-score),[15],2.13
same,glycan array binding signal (z-score),[16],-0.389
same,glycan array binding signal (z-score),[17],-0.43
same,glycan array binding signal (z-score),[18],4.42
same,glycan array binding signal (z-score),[19],-0.385
same,glycan array binding signal (z-score),[20],3.44
same,glycan array binding signal (z-score),[21],6.31
same,glycan array binding signal (z-score),[22],3.38
same,glycan array binding signal (z-score),[23],7.11
same,glycan array binding signal (z-score),[24],-0.178
same,glycan array binding signal (z-score),[25],-0.303
same,glycan array binding signal (z-score),[26],-0.27
same,glycan array binding signal (z-score),[27],-0.253
same,glycan array binding signal (z-score),[28],0.352
same,glycan array binding signal (z-score),[29],-0.445
same,glycan array binding signal (z-score),[30],-0.415
same,glycan array binding signal (z-score),[31],-0.386
same,glycan array binding signal (z-score),[32],-0.394
same,glycan array binding signal (z-score),[33],-0.432
same,glycan array binding signal (z-score),[34],-0.308
same,glycan array binding signal (z-score),[35],-0.417
same,glycan array binding signal (z-score),[36],-0.489
same,glycan array binding signal (z-score),[37],-0.408
same,glycan array binding signal (z-score),[38],6.64
same,glycan array binding signal (z-score),[39],-0.408
same,glycan array binding signal (z-score),[40],-0.368
same,glycan array binding signal (z-score),[41],-0.376
same,glycan array binding signal (z-score),[42],3.69
same,glycan array binding signal (z-score),[43],1.28
same,glycan array binding signal (z-score),[44],-0.428
same,glycan array binding signal (z-score),[45],-0.347
same,glycan array binding signal (z-score),[46],-0.364
same,glycan array binding signal (z-score),[47],0.5
